This is a sample that favours compounds with a hit; in the whole collection about 3.3% have one here.
FXN GAA850 act: FXN promoter activators, primary screen, cell-based, luciferase luminescence, HEK293 lucGAA850. HEK293 lucGAA850 FXN promoter luciferase reporter, 24 h; percent of 10 µM SAHA response. activation, % at 6 µM. 360,000 tested, 0.56% active;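 active = activation above the average of all compounds screened plus 3 SD, cutoff fixed separately per campaign, cut at about 7.5% in these data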;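 note: 0% = DMSO wells and 100% = 10 µM SAHA wells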
esBAF inh: Bmi1 luciferase reporter increase in mESCs, primary screen, esBAF inhibitor project, mouse ES cells, Bmi1 luciferase knock-in, single point; AID 602393, 2012; 350,000 tested, 2% active; reporter increase, % at 12.5 µM; 24 h; 100% = twice the neutral-well signal; in the data active = activation above about 40%;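 note: 0% = median of the plate's neutral control wells and 100% = double that signal; a rise in the Bmi1 reporter signal indicates esBAF inhibition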
Wnt bcat act: Wnt/beta-catenin pathway activators, primary screen, cell-based, plate reader, single point; AID 743398, 2014; Wnt/beta-catenin reporter cell assay, activator; 300,000 tested, 1.2% active; activation, % at 9.35 µM; in the data active = activation above about 30%, passing the limit was not always enough;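 note: 0% = neutral control wells and 100% = positive control wells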
MITF act: activators of MITF-driven TRPM1 promoter reporter, primary screen, cell-based, SK-MEL-5, luciferase, single point | activation, % at 12.5 µM | 300,000 tested, 0.75% active | AID 588334, 2011 | SK-MEL-5 TRPM1-promoter luciferase, 24 h; % of positive control, neutral wells = 0;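 active = mean activation of at least 80% with every replicate also reaching 80%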;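 note: 0% = neutral control wells and 100% = parthenolide positive control wells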
Statin myotox sup: suppressors of statin myotoxicity in C2C12 myotubes, primary screen, cell-based, single point, plate reader | 330,000 tested, 0.78% active | rescue of ATP level, % at 7.49 µM | AID 602340, 2012 | C2C12 myotubes + simvastatin, ATP luminescence, 48 h; scaled: DMSO 0, geranylgeraniol control 100;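 active = mean ATP rescue above about 67%, or every replicate alone reaching that limit, limit read from the data, passing the limit was not always enough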;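 note: myotubes were challenged with 10 µM simvastatin during compound exposure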
* = called active by the depositor.

How did CS(=O)(=O)N(CC(=O)Nc1ccc(CC#N)cc1)c1ccc(C23CC4CC(CC(C4)C2)C3)cc1 do in these assays?
FXN GAA850 act: 11*; esBAF inh: 28; Wnt bcat act: 0; MITF act: 8; Statin myotox sup: 26

What do the screens show for `COc1ccc(NC(=O)N[C@@H]2CC[C@@H](CCNS(=O)(=O)c3ccccc3F)O[C@@H]2CO)cc1`?
esBAF inh: 7; Statin myotox sup: 12

Results for CN(C)c1nc(SCc2ccccc2)nc(N2CCOCC2)n1 ?
FXN GAA850 act: 3; esBAF inh: -3; Wnt bcat act: 3; MITF act: 15; Statin myotox sup: 2

How did C[C@H](CO)N1C[C@H](C)[C@H](CN(C)CC2CCCCC2)Oc2ccc(NS(=O)(=O)c3ccc(F)cc3)cc2CC1=O do in these assays?
FXN GAA850 act: -1; esBAF inh: 3; Wnt bcat act: -7; MITF act: 0; Statin myotox sup: -16

Results for Cc1cc2nn(-c3ccc(Cl)cc3)nc2cc1N ?
FXN GAA850 act: 6; Wnt bcat act: 33*; MITF act: 23

How did Cc1ccc(-c2nc(C#N)c(NCCc3ccccn3)o2)cc1 do in these assays?
FXN GAA850 act: 1; esBAF inh: 52*; MITF act: 67; Statin myotox sup: 9

Results for CCc1cc(C(=O)Nc2ccc(OC)nc2)sc1C ?
FXN GAA850 act: 1; esBAF inh: 47*; Wnt bcat act: 21; MITF act: 59; Statin myotox sup: -16

How did COc1ccccc1-c1nc(-c2ccncc2)no1 do in these assays?
FXN GAA850 act: 3; esBAF inh: 5; Wnt bcat act: 61*; Statin myotox sup: -5

What do the screens show for `CC(C)COc1cc(=O)[nH]c(SCC(C)C)n1`?
FXN GAA850 act: 4; esBAF inh: 5; Wnt bcat act: -1; MITF act: -18; Statin myotox sup: 148*

Results for O=C(CC(=O)c1ccccc1)Nc1ccc(Cl)cc1 ?
FXN GAA850 act: 2; esBAF inh: inconclusive; Wnt bcat act: 14; MITF act: 111*; Statin myotox sup: 4

How did Cc1ccccc1-c1cnc(C(O)c2ccc(F)cc2)[nH]1 (stereo not given) do in these assays?
FXN GAA850 act: 1; Wnt bcat act: 1

How did C[C@H](CO)N1C[C@H](C)[C@H](CN(C)Cc2cccc(C(F)(F)F)c2)Oc2ncc(C#Cc3ccccc3)cc2C1=O do in these assays?
esBAF inh: 0; Statin myotox sup: 42

What do the screens show for `COc1ccc(/C=C2\SC(=O)N(CCNC(=O)Cn3cnnn3)C2=O)cc1`?
FXN GAA850 act: -1; Wnt bcat act: 20; MITF act: inconclusive

Results for COc1ccc([C@H]2CC(=O)C=C(c3ccccc3)C2)cc1OC ?
FXN GAA850 act: 1; esBAF inh: 0; Wnt bcat act: -1; MITF act: 7; Statin myotox sup: 80*

How did COc1ccc(S(=O)(=O)N(C)C[C@@H]2Oc3ccc(NC(=O)NC(C)C)cc3C(=O)N([C@@H](C)CO)C[C@H]2C)cc1 do in these assays?
esBAF inh: 2

How did O=C(c1ccccc1)c1cccc(NC(=O)c2ccco2)c1 do in these assays?
FXN GAA850 act: 3; esBAF inh: 66*; MITF act: 49; Statin myotox sup: -12

How did Cc1ccc2c(c1)NC(=O)c1cccnc1N2 do in these assays?
FXN GAA850 act: 5; esBAF inh: 63*; Wnt bcat act: 1; MITF act: 52; Statin myotox sup: 1

Results for O=C(C[C@H]1C[C@@H]2c3cc(NC(=O)c4cccnc4)ccc3O[C@@H]2[C@H](CO)O1)NCc1cccnc1 ?
esBAF inh: 0; Statin myotox sup: -6

What do the screens show for `Cc1cccc(OCC(=O)O/N=C(\N)c2ccccn2)c1C`?
FXN GAA850 act: 5; esBAF inh: 72*; Wnt bcat act: 20; MITF act: inconclusive; Statin myotox sup: 36

How did Cc1ccc(S(=O)(=O)Nc2ccc3c(c2)C(=O)N([C@@H](C)CO)C[C@H](C)[C@@H](CN(C)C(=O)Nc2ccccc2)OCCCC[C@H](C)O3)cc1 do in these assays?
esBAF inh: 11

Results for O=C(CCc1ccccc1)Nc1ccc(Cl)cn1 ?
FXN GAA850 act: 0; esBAF inh: 43*; MITF act: 19; Statin myotox sup: -136

Screening data: PubChem BioAssay, several laboratories
